Shiga inhibitor: inhibitors of Shiga toxin in Vero cells; Vero cells, Shiga toxin protein synthesis inhibition reporter; inhibition, % at 38.7 µM; 290,000 tested, 9.2% active; AID 2315; in the data active = inhibition mostly above about 28%, no sharp cut-off; inactive = mostly below about 43%
MARV entry inh: Marburg virus entry inhibition. Marburg virus pseudotyped entry inhibition, cell reporter. Potency, µM (top dose mostly 37.8 µM), hits mostly inhibitors. 300,000 tested, 1.8% active. AID 540276; calls by dose curve; tested in HEK293 cells
Lassa entry inh: blocks Lassa virus binding to or entry into cells | Potency, µM (titrated, usually from 37.9 µM), usual class: inhibitors | Lassa virus pseudotype entry inhibition, cell reporter | AID 540256 | 300,000 tested, 1.2% active; calls by dose curve; tested in HEK293 cells; also: nearly all actives have a fitted effect of over 50% in size
Vaccinia mCherry: inhibitors of vaccinia virus infection (mCherry reporter signal) | Vaccinia virus mCherry reporter infection, fluorescence | Potency, µM (highest dose often 36.5 µM), actives largely listed as inhibitors | AID 720579 | 310,000 tested, 0.63% active; calls by dose curve; tested in A549 cells; also: nearly all actives have a fitted effect of over 35% in size
Vaccinia Venus: vaccinia inhibition (Venus reporter); Vaccinia virus Venus reporter expression, fluorescence; Potency, µM (highest dose often 36.5 µM), most hits filed as inhibitors; 330,000 tested, 0.46% active; AID 720580; calls by dose curve; tested in A549 cells; also: nearly all actives have a fitted effect of over 30% in size
CHX counter: counter-screen hit for Shiga toxin inhibitors, cycloheximide; cell reporter, cycloheximide protein synthesis inhibition counterscreen; max response, %; 300,000 tested, 12% active; AID 2314; in the data active = max response mostly above about 13%, no sharp cut-off; inactive = mostly below about 14%; also: read at 38.3 µM for the half of the compounds with a filed dose
Each line names hits and unclear results; the compound was inactive in the other large screens; ! = a repeat was not active. This is one part of a sample in which hits are shown more often than they occur.

CCCCCCSc1cccc(-c2nc3cc(C)ccn3c2NC2CCCCC2)c1	none (no result: Shiga inhibitor, MARV entry inh, Lassa entry inh, CHX counter)
COc1ccc(CNC(=O)N2CCN(c3ccccc3OC)CC2)cc1	none
N#CCC(=O)N/N=C\c1ccccc1OC/C=C/c1ccccc1	Shiga inhibitor 77.4, CHX counter 50.2 (no result: MARV entry inh, Lassa entry inh, Vaccinia mCherry, Vaccinia Venus)
O=C(N/N=C/C(Br)=C/c1ccccc1)C1CC1	Shiga inhibitor 56, CHX counter 25
C=CCOC(=O)C1=C[C@@H](c2ccc3c(c2)OCO3)C[C@@H](OCc2ccc(CO)cc2)O1	Shiga inhibitor 82, Vaccinia mCherry inconclusive, CHX counter 19 (no result: MARV entry inh, Lassa entry inh)
CCOc1ccc(/C=C2/SC(=O)NC2=S)cc1	Shiga inhibitor 46, MARV entry inh inconclusive, Lassa entry inh inconclusive, CHX counter 35
CCOC(=O)N/N=C/c1c(C)nn(-c2ccccc2Cl)c1Cl	MARV entry inh inconclusive, Lassa entry inh inconclusive, CHX counter 27
CCCOc1cccc(C(=O)Nc2ccc(-c3nc4ccccc4o3)cc2)c1	Vaccinia mCherry inconclusive, Vaccinia Venus inconclusive (no result: Shiga inhibitor, MARV entry inh, CHX counter)
CS(=O)(=O)N1CCN(c2ccc(NC(=O)Cc3ccccc3)cc2)CC1	none
CCc1ccc(-c2csc3ncn(CC(=O)NCc4ccco4)c(=O)c23)cc1	Shiga inhibitor 30, MARV entry inh inconclusive, Lassa entry inh inconclusive, CHX counter 15
CC(C)Sc1nc(N)nc(-c2cccs2)c1C#N	Shiga inhibitor 105.3, MARV entry inh inconclusive, Vaccinia Venus inconclusive, CHX counter 33.4 (no result: Vaccinia mCherry)
O=C(CN1CCC(Cc2ccccc2)CC1)NC(=O)NCc1ccccc1	none
CC1(C)Cc2ccccc2-c2nnc(SCc3ccccc3)n21	CHX counter 11.0
Cc1ccc(C2CC(=O)Nc3cc4c(cc32)OCCO4)cc1 (stereo not given)	MARV entry inh inconclusive (no result: Shiga inhibitor, CHX counter)
COc1cccc(Nc2nnc(-c3cc4ccc(O)cc4oc3=O)s2)c1	none (no result: Shiga inhibitor, MARV entry inh, CHX counter)
Cc1cccc(OCc2nc(C#N)c(NCc3ccc4c(c3)OCO4)o2)c1	CHX counter 42
N#CC1=C(N)Oc2cc(O)ccc2C1c1cccs1 (stereo not given)	none (no result: Vaccinia mCherry)
Cc1cccc(OCCn2c(-c3ccc(Cl)cc3)nc3ccccc3c2=O)c1C	none (no result: Shiga inhibitor, CHX counter)
COc1ccc(OC)c(CNS(=O)(=O)c2cc(-c3onc(C)c3C)ccc2C)c1	none (no result: Shiga inhibitor, MARV entry inh, CHX counter)
C=C(CN(C)C)C(=O)c1cc(C)ccc1C	MARV entry inh inconclusive, Lassa entry inh inconclusive, Vaccinia mCherry inconclusive, Vaccinia Venus 7.1µM (no result: Shiga inhibitor, CHX counter)
O=C(Nc1nc2ccccc2[nH]1)c1cccc(F)c1	Shiga inhibitor 58, MARV entry inh inconclusive, Lassa entry inh inconclusive, CHX counter 24
COc1ccc(N2CCN(C(=O)CSc3nnnn3-c3ccc4c(c3)OCCO4)CC2)cc1	Lassa entry inh 2.91µM
O=C1CC(C(=O)N2CCCc3ccccc32)CN1c1ccc(Cl)cc1 (stereo not given)	CHX counter 38.6
Nc1ccccc1NC(=O)c1ccccc1N	Shiga inhibitor 30, MARV entry inh inconclusive, CHX counter 36 (no result: Vaccinia mCherry, Vaccinia Venus)
COc1ccc2[nH]c(=O)c(CN(Cc3cccs3)Cc3nnnn3C(C)(C)C)cc2c1	MARV entry inh 18µM!
Cc1cc(Br)c(NC(=O)CCl)c(Br)c1	MARV entry inh inconclusive, Vaccinia mCherry inconclusive, Vaccinia Venus inconclusive
O=C(c1cccc(Br)c1)c1nc2ccccc2[nH]c1=O	none (no result: Shiga inhibitor, MARV entry inh, Lassa entry inh, CHX counter)
COC(=O)C1CCN(C(=O)/C=C/c2ccc3c(c2)OCO3)CC1	Lassa entry inh inconclusive, CHX counter 15 (no result: Shiga inhibitor)
O=S(=O)(NCCNS(=O)(=O)c1cccs1)c1cccs1	none
OCC#Cc1cnc2ccccc2c1	CHX counter 26 (no result: Vaccinia mCherry)
Cc1ccc(-c2nnc(-c3ccc(Br)cc3)o2)o1	Shiga inhibitor 26.9, MARV entry inh inconclusive, CHX counter 18.4 (no result: Vaccinia mCherry, Vaccinia Venus)
COc1c(C)cccc1C(=O)Nc1ccc(N2CCOCC2)c(Cl)c1	Shiga inhibitor 121, MARV entry inh inconclusive, Lassa entry inh inconclusive, CHX counter 89
CCc1ccc(CNC(=O)c2nn(-c3ccc(OC)c(Cl)c3)c(=O)c3c2c2ccccc2n3C)cc1	MARV entry inh inconclusive (no result: Shiga inhibitor, CHX counter)
COc1ccc(CN2CCC3(CCC(CNC(=O)c4ccnn4C)O3)CC2)c(C)c1C (stereo not given)	none (no result: Shiga inhibitor, MARV entry inh, Lassa entry inh, CHX counter)
CCCCn1c(=N)n(CC(O)c2ccccc2)c2ccccc21 (stereo not given)	MARV entry inh 13µM, Lassa entry inh inconclusive
Cc1ccc(OCC(=O)Nc2nnc(SCc3cc(=O)n4cccc(C)c4n3)s2)cc1	none (no result: MARV entry inh)
CC1CCN(c2nc3ccc(C(=O)O)cc3s2)CC1	MARV entry inh inconclusive, Lassa entry inh 0.631µM
COc1ccccc1-n1cc([C@@H]2C[C@H]3CN(c4ccccc4)C(=O)[C@]34CCCN24)cn1	MARV entry inh 10µM, Lassa entry inh inconclusive
c1cc(CNc2ccc(N3CCOCC3)cc2)ccn1	Shiga inhibitor 49, CHX counter 33 (no result: Vaccinia mCherry)
CCN1C(=O)Cc2cc(S(=O)(=O)NCCc3ccccc3)ccc21	MARV entry inh inconclusive, Vaccinia mCherry inconclusive
Cc1cccc(-c2nc3scc(CCNS(=O)(=O)c4c(C)noc4C)n3n2)c1	none (no result: Shiga inhibitor, MARV entry inh, CHX counter)
CC1CCC(NC(=O)C2CCN(c3c4c(nc5ncnn35)CCC4)CC2)CC1 (stereo not given)	Shiga inhibitor 49, CHX counter 20
S=C(NC1CCCCC1)N1CCn2cccc2C1c1cccnc1 (stereo not given)	MARV entry inh 8.91µM, Lassa entry inh inconclusive
Cc1ccc(Oc2coc3cc(O)ccc3c2=O)cc1	CHX counter 31.3 (no result: MARV entry inh, Lassa entry inh, Vaccinia mCherry, Vaccinia Venus)
CSCc1nc2sc(C(=O)Nc3nc(C)cs3)c(C)c2c(=O)[nH]1	MARV entry inh inconclusive, CHX counter 33
CCOC(=O)n1ccc(C(=O)Nc2ccccc2F)n1	MARV entry inh inconclusive, Lassa entry inh inconclusive (no result: Vaccinia mCherry, Vaccinia Venus)
CCc1nc2ccccc2n1CCCCOc1ccccc1C	none (no result: Shiga inhibitor, CHX counter)
CCOc1ccccc1OCCOCCOc1ccccc1[N+](=O)[O-]	none
CCCCOC(=O)c1[nH]c2c(c1C)C(=O)CC(c1cc(OC)c(OC)c(OC)c1)C2 (stereo not given)	Vaccinia mCherry inconclusive (no result: Lassa entry inh)
Cc1cc(Cl)ccc1NC(=O)CS(=O)(=O)c1cccc2nsnc12	Lassa entry inh inconclusive (no result: Shiga inhibitor, MARV entry inh, CHX counter)
CCOc1ccccc1C=NN1CCCCCC1	MARV entry inh inconclusive (no result: Shiga inhibitor, CHX counter)
COc1cc(C=O)ccc1OCCCCOc1ccccc1[N+](=O)[O-]	Shiga inhibitor 35, CHX counter 15
CCCc1nc2ccc(C)cn2c1Cc1ccc(OC)cc1C	none (no result: Shiga inhibitor, MARV entry inh, Lassa entry inh, CHX counter)
CC(=O)Nc1ccc(NC(=O)C/C(C)=N/NC(N)=S)cc1	none (no result: MARV entry inh, Lassa entry inh, Vaccinia mCherry, Vaccinia Venus)
N#Cc1c(N)nc2c(c1N)CC(COc1ccccc1)O2 (stereo not given)	Shiga inhibitor 52, MARV entry inh inconclusive, CHX counter 37 (no result: Vaccinia mCherry)
CCCc1cc(C(=O)Nc2ccccc2SC)no1	Shiga inhibitor 88, CHX counter 62 (no result: MARV entry inh, Lassa entry inh)
Cc1ccc(C(=O)NNC(=O)CCC(=O)Nc2cc(C)on2)cc1	none

Compound activity from PubChem.
